The experiment relates to Fibrinogen (Alexa647-labelled). The experiment can be described thus: Alexa647-fibrinogen binding to printed small molecules – biochemical, small-molecule microarray, 635/667 nm fluorescence, artefact control for SMM control-protein annotation, profiling panel (AID 1131).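 Note: z-score merges 667 nm fluorescence with per-spot signal-to-noise over triplicate slides.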 The note with it: fibrinogen-A647 binding fluorescence, higher = more signal.
The compound `COC(=O)c1c2oc(c1C(=O)OC)C(=O)N(Cc1ccccc1)Cc1cn(nn1)C[C@H](Cc1ccccc1)NC(=O)N[C@H](CO)CC2` registered a composite z-score of 0.961.
As for `O=C1O[C@H](c2ccccc2)[C@H](c2ccccc2)N2[C@H]1[C@@H](C(=O)Nc1nc3ccccc3s1)[C@]1(C(=O)Nc3ccc(C#CC4(O)CCCCCC4)cc31)[C@H]2c1ccccc1OCCO`, the figure is 0.943; as for `O=C1O[C@@H](c2ccccc2)[C@@H](c2ccccc2)N2[C@@H](c3ccccc3OCCO)[C@]3(C(=O)Nc4ccc(C#CCCO)cc43)[C@@H](C(=O)N3CCCCCCC3)[C@H]12`, 0.958; as for `CC(C)N1CC=CC23O[C@@H]4C=CCOC(=O)[C@@H]4[C@H]2C(=O)N(CCCO)[C@@H]3C1=O` (some centres not stated), -1.14.
In the case of `COc1ccc([Si](C)(C)[C@@H]2[C@@H](CC(=O)N(CCO)Cc3ccccc3)O[C@]3(C(=O)N(Cc4cccc(N5CCOC5=O)c4)c4ccccc43)[C@H]2C)cc1` it was 0.732; in that of `COC(=O)[C@@]1(Cc2ccc(F)cc2)[C@H]2c3cc(C(=O)N4CCCC4)n(CCN4CNCC4=O)c3C[C@H]2CN1C(=O)c1ccccc1`, 1.
As for `C=C[C@@H](COC(C)=O)N(C(=O)OC(C)(C)C)S(=O)(=O)c1ccc(Br)cc1`, the figure is 0.741; as for `CN(C)C(=O)[C@]1(CCS(=O)(=O)c2ccccc2)N=C(c2ccc(OCCCO)cc2)O[C@@H]1c1ccccc1N=[N+]=[N-]`, 1.02.
Regarding `O=C1NC(=O)C2C1C=CC(C(O)c1ccco1)N2Nc1ccccn1` (configuration not stated), the composite z-score is -0.17.
In the case of `C=CC[C@]1(C(=O)NCCN2CCOCC2)N=C(c2ccc(OCCCO)cc2)O[C@H]1c1ccccc1CN=[N+]=[N-]` it was 0.636; in that of `CCOC(=O)C[C@H]1[C@H](OC(=O)c2ccccc2-c2ccccc2)[C@@H](NC(=O)c2ccc(-c3ccccc3)cc2)c2cc(OCCCO)ccc2N1C(=O)c1ccc2ccccc2n1`, 0.456.
In the case of `CCCC[C@@H](O)C1=C(COc2ccccc2)C[C@H]2C(=O)N(C)C(=O)[C@H]2[C@H]1CO` it was -0.247.
In the case of `COCCOC(=O)N1C(=O)[C@@]2(c3cc(C#Cc4ccc(OC)cc4)ccc31)[C@H](C(=O)Nc1nc3ccccc3s1)[C@H]1C(=O)O[C@H](c3ccccc3)[C@H](c3ccccc3)N1[C@@H]2c1ccc(O)cc1` it was 0.965; in that of `COC1OC[C@]2(C)[C@H]3C4=C(CN2C(=O)OC(C)(C)C)[C@H](C)C(CO)C(CO)C4CC[C@@H]13` (some centres not stated), 0.998; in that of `COCCCNC(=O)[C@]1(CCS(=O)(=O)c2ccccc2)N=C(c2ccc(OCCCO)cc2)O[C@@H]1c1ccccc1N=[N+]=[N-]`, 0.996.
Turning to `CCCNC(=O)[C@@]1(c2ccc([N+](=O)[O-])cc2)CC(=O)N(C2CCCCC2)[C@@H]1c1ccc(CO)cc1`, the composite z-score was determined as 0.831.
In the case of `[N-]=[N+]=NCc1ccccc1C[C@@]1(C(=O)N2CCOCC2)N=C(c2ccc(OCCCO)cc2)O[C@@H]1c1ccccc1` it was 0.884; in that of `NC(N)=NCCCn1cc(CNC(=O)[C@@H](N)Cc2ccccc2)nn1`, -0.845.
In the case of `COC(=O)[C@@]1(Cc2ccc(OC)cc2)[C@H]2c3cc(C(=O)N(C)C)n(CCO)c3C[C@H]2CN1C(=O)c1ccccc1`, the composite z-score amounted to 0.662.
In the case of `COCCCNC(=O)[C@@]1(Cc2ccccc2CN=[N+]=[N-])N=C(c2ccc(OCCCO)cc2)O[C@H]1c1ccccc1` it was 0.991.
In the case of `C=C[C@@H](OC)[C@H](OC(=O)Nc1ccc(SC)cc1)c1ccc(O)c(F)c1` it was 0.763; in that of `CCCCCCCCCCC(O)C1C=CC2C(=O)N(C)C(=O)C2N1Nc1ccc([N+](=O)[O-])cc1[N+](=O)[O-]` (configuration not stated), 0.949; in that of `O=C(NCc1ccccc1)[C@@H]1c2ccccc2C(=O)N(Cc2ccccc2C(F)(F)F)[C@H]1c1ccc(CO)cc1`, -0.709.
As for `COCCOC(=O)N1C(=O)[C@@]2(c3cc(C#CCCO)ccc31)[C@H](C(=O)Nc1nc3ccccc3s1)[C@H]1C(=O)O[C@H](c3ccccc3)[C@H](c3ccccc3)N1[C@@H]2c1ccccc1OCCO`, the composite z-score came out at 0.866.
`COCCOC(=O)N1C(=O)[C@@]2(c3cc(C#CCC(C(=O)OC)C(=O)OC)ccc31)[C@H](C(=O)N1CCc3cc(OC)c(OC)cc3C1)[C@H]1C(=O)O[C@H](c3ccccc3)[C@H](c3ccccc3)N1[C@@H]2c1ccc(OCCO)cc1` displayed a composite z-score of 0.783.
As for `COc1ccc(CCNC(=O)[C@@]2(Sc3ccc(C)cc3)CC(=O)N(C3Cc4ccccc4C3)[C@@H]2c2ccc(CO)cc2)cc1`, the figure is 0.434; as for `CC1=C([C@H](O)CCc2ccccc2)[C@H](CO)[C@@H]2C(=O)N(C)C(=O)[C@@H]2C1`, 0.431.

Source of the values: PubChem BioAssay.
